The values that follow come from ChEMBL document CHEMBL3433997, “St. Jude Leishmania screening dataset” (2016).

“And” between values parts separate entries of the source, which are not always exact repeats. Equal values may be shown once.

In general, inhibition refers to the change of the read-out against control, counted positive when it falls.

Holding throughout (type): functional
The target of assay [1] is Solute carrier family 2, facilitated glucose transporter member 1 (Homo sapiens) (UniProt P11166). As to the kind of experiment: ST_JUDE_LEISH: Cytotoxicity at 2uM final concentration against transgenic Leishmania Mexicana promastigotes LmGLUT1 that are glucose transport deficient and complemented with the human glucose transporter GLUT1. Activity is measured by DNA content using SYBR green in vitro.
Solute carrier family 2, facilitated glucose transporter member 1 (Homo sapiens), sequence (P11166 whole entry): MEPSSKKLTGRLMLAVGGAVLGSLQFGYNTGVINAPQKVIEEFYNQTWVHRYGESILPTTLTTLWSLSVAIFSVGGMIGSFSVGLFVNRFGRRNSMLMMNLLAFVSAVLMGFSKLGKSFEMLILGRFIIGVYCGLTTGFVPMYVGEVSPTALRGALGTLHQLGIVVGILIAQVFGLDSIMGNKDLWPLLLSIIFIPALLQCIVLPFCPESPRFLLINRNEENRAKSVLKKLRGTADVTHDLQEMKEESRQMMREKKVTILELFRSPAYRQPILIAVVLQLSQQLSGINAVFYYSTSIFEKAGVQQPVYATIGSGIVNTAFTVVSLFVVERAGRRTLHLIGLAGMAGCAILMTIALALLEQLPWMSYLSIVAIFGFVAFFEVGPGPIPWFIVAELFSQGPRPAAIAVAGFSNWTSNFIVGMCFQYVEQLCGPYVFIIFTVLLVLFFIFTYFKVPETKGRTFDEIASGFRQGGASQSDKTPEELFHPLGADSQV

Assay [2] has as its target Hexose transporter 1 (Plasmodium falciparum) (UniProt O97467). As to the kind of experiment: ST_JUDE_LEISH: Cytotoxicity at 2uM final concentration against transgenic Leishmania Mexicana promastigotes LmPfHT that are glucose transport deficient and complemented with the Plasmodium falciparum hexose transporter. Activity is measured by DNA content using SYBR green in vitro.

In assay [3] the target is Glucose transporter (Leishmania mexicana) (UniProt O61059). As to the kind of experiment: ST_JUDE_LEISH: Cytotoxicity at 2uM final concentration against transgenic Leishmania Mexicana promastigotes LmGT2 that are glucose transport deficient and complemented with the L. Mexicana glucose transporter 2. Activity is measured by DNA content using SYBR green in vitro.

Regarding `CN(C)CCCOc1ccc(CN2CCC(c3c[nH]c4ccc(NCC5CCCCC5)cc34)CC2)cc1`, the figures for the inhibition in assay [1], in assay [2] and in assay [3] were 3.02%, 3.5% and 3.06%, respectively.
For the compound `CCCCCCCCNCC(O)c1ccc(Cl)c(Cl)c1` (stereo not drawn), the inhibition in assay [1] stood at 2.51%; in assay [2], 3.44%; in assay [3], 1.24%.
With `O=C(CCc1ccc(Cl)cc1Cl)NC1CCC(CN2CCC(c3c[nH]c4ccccc34)CC2)CC1` (stereo not drawn), the inhibition in assay [1] was 1.11% and 15.9%; in assay [2] it was -0.14% and 8.88%; in assay [3], -2.05% and 8.96%.
Turning to `O=C(NCc1ccc(S(=O)(=O)N2CCC(CN3CCC(c4c[nH]c5ccccc45)CC3)CC2)s1)c1ccccc1`, the inhibition in assay [1] stood at 3.85%; in assay [2], 3.63%; in assay [3], 3.02%.
In the same order, the values of `CC(=O)C1(c2ccccc2)CCN(CCC2(c3ccc(Cl)c(Cl)c3)CN(C(=O)C3CCCC3)CCO2)CC1` (stereo not drawn) are 4.09%, 3.1% and 0.75%.
In the same order, the values of `CCOC(C(=O)OCC1CCCN(C)C1)(c1ccccc1)c1ccccc1` (stereo not drawn) are 4.97%, 4.46% and 5.83%.
Turning to `CCN(CC)CCN1C(=O)C(O)(c2ccccc2Cl)c2c1cc(C(N)=O)cc2C(F)(F)F` (stereo not drawn), the figures for the inhibition in assay [1], in assay [2] and in assay [3] were 3.25%, 2.29% and 2.69%, respectively.
In the same order, the values of `O=C(/C=C/c1ccsc1)NC1CCC(CN2CCC(c3c[nH]c4ccccc34)CC2)CC1` (stereo not drawn) are 1.44%, -2.35% and -0.88%.
Taken in the same sequence, the figures for `CCCC(=O)c1c(O)c2ccccc2oc1=O` were 6.46%, 7.19% and 5.83%.
As for `S=C(NCC1CCCCC1)NC1CCC(CN2CCC(c3c[nH]c4ccccc34)CC2)CC1` (stereo not drawn), the inhibition in assay [1] was 1.87%; in assay [2] it was 3.66%; in assay [3], 0.26%.
Taken in the same sequence, the figures for `COc1cccc(C(=O)C2CC2CN2CC=C(c3c[nH]c4ccc(OC)nc34)CC2)c1` (stereo not drawn) were 0.65%, 1.41% and 1.94%.
In the same order, the values of `CC[C@H]1CN2CC[C@@H]1C[C@H]2[C@H](O)c1cc(N2CCC(O)CC2)nc2ccc(OC)cc12` are -1.16%, -0.97% and -0.9%.
Regarding `COc1cc2nc(N(C)C3CCN(Cc4ccccc4)CC3)nc(N)c2cc1OC`, the inhibition in assay [1] worked out at 69.8%; in assay [2] it was 46.7%; in assay [3], 25%.
On to `CC[C@H]1CN2CC[C@H]1C[C@H]2[C@H](O)c1cc(/C=C/c2ccc(F)cc2)nc2ccc(OC)cc12`, for which the inhibition in assay [1] came out at 4.05%; in assay [2] it was 1.87%; in assay [3], 2.03%.
On to `COCCNCc1ccc(-c2ccc(CN(C(=O)Nc3ccccc3)C3CCN(Cc4ccccc4)CC3)cc2)cc1`, for which the figures for the inhibition in assay [1], in assay [2] and in assay [3] were 7.17%, 4.93% and 5.08%, respectively.
Taken in the same sequence, the figures for `Cc1[nH]c2ccccc2c1C1=CCN(CCN2CCOc3c(Br)cccc3C2=O)CC1` were 1.66%, 1.57% and 1.55%.
In the same order, the values of `O=C(/C=C/c1ccc(Cl)c(Cl)c1)N1CCC2CC(N3CCC(c4c[nH]c5ccccc45)CC3)CCC2C1` (stereo not drawn) are 3.41%, -0.87% and 0.24%.
Taken in the same sequence, the figures for `Oc1cccc(C2CCCN(Cc3cccc4cc[nH]c34)C2)c1` (stereo not drawn) were 2.13%, 4% and 3.75%.
For `CCCCCC(C)C(C)c1cc(O)c2c3c(c(=O)oc2c1)CN(Cc1ccccc1)CC3` (stereo not drawn), the inhibition was 2.03% in assay [1], 0.04% in assay [2] and -0.43% in assay [3].
In the case of `CC[C@H]1CN2CC[C@@H]1C[C@H]2[C@H](O)c1cc(-c2c(C)noc2C)nc2ccc(OC)cc12`, the inhibition stood at 3.43% in assay [1], 4.92% in assay [2] and 6.01% in assay [3].
With `O=C(/C=C/c1ccc(Cl)c(Cl)c1)N1CCC(CN2CCC(c3c[nH]c4cc(C(F)(F)F)ccc34)CC2)CC1`, the inhibition is 2.28% in assay [1], 3.35% in assay [2] and -0.87% in assay [3].
Taken in the same sequence, the figures for `COc1ccc(CN2CCN(CCOC(c3ccc(F)cc3)c3ccc(F)cc3)CC2)c(O)c1` were 6.6%, 3.26% and 2.85%.
Taken in the same sequence, the figures for `O=C(NC1CCC(CN2CCC(c3c[nH]c4ccccc34)CC2)CC1)c1cc(-c2ccccc2)c(C(F)(F)F)s1` (stereo not drawn) were 11.2%, 14.7% and 6.95%.
In the same order, the values of `CN(C)CCC(=O)c1ccccc1` are 3.21%, 4.48% and 1.99%.
For the compound `O=C(/C=C/c1cccc(Cl)c1)NC1CCC(CN2CCC(c3c[nH]c4ccccc34)CC2)CC1` (stereo not drawn), the inhibition in assay [1] was 2.39% and 2.9%; in assay [2], 2.82% and 1.43%; in assay [3], -0.58% and 2.44%.
Turning to `O=C(/C=C/c1ccc(Cl)c(Cl)c1)N(Cc1ccccc1)C1CCC(CN2CCC(c3c[nH]c4ccccc34)CC2)CC1` (stereo not drawn), the inhibition in assay [1] came to 4.82%; in assay [2], 2.84%; in assay [3] it was 4.05%.
In the same order, the values of `Cc1ccccc1CNCC(O)c1cccc(C(F)(F)F)c1` (stereo not drawn) are 1.72%, 2.2% and -1.33%.
In the same order, the values of `COC(=O)c1ccc(CC(C)NCC(O)c2cccc(C(F)(F)F)c2)cc1F` (stereo not drawn) are 2.16%, 2.23% and 2.51%.
Consider `CC(C)CNCc1cccc(-c2ccc(CN(C(=O)NC3CCCCC3)C3CCN(Cc4ccccc4)CC3)cc2)c1`, for which the inhibition came out at 4.72% in assay [1], 5.99% in assay [2] and 5.84% in assay [3].
Taken in the same sequence, the figures for `CCCc1cc([C@@H](O)[C@@H]2C[C@@H]3CCN2C[C@@H]3CC)c2ccccc2n1` were -0.67%, 3.99% and 0.11%.
Taken in the same sequence, the figures for `C/C=C1\CN2CC[C@H]1C[C@@H]2[C@@H](O)c1ccnc2ccc(O)cc12` were 2.02%, 1.55% and 2.5%.
In the same order, the values of `O=C(NC1CCC(N2CCC3(CC2)C(=O)NCN3c2ccccc2)CC1)c1cc2ccccc2[nH]1` (stereo not drawn) are -0.44%, -0.89% and 0.13%.
On to `COc1ccc(C=CC(=O)NC2CCC(CN3CCC(c4c[nH]c5ccccc45)CC3)CC2)cc1` (stereo not drawn), for which the inhibition was 3.28% and -0.32% in assay [1]; 1.24% and -0.89% in assay [2]; -5.37% and -4.75% in assay [3].
With `COC(=O)c1ccc(CC(C)NCC(O)c2cc(Cl)c(N)c(Cl)c2)cc1` (stereo not drawn), the inhibition came out at 1.96% in assay [1], 2.46% in assay [2] and 2.16% in assay [3].
In the same order, the values of `CC[C@H]1CN2CCc3cc(OC)c(OC)cc3[C@@H]2C[C@@H]1C[C@H]1NCCc2cc(OC)c(OC)cc21` are 96.8%, 94% and 90.3%.
Turning to `CC(Cc1ccc(NC(=O)CCCc2ccccc2)cc1)NCCc1cccc(Cl)c1` (stereo not drawn), the results for the inhibition in assay [1], in assay [2] and in assay [3] were 1.2%, 0.72% and 2.44%, respectively.
In the same order, the values of `O=C(Cc1cc(=O)oc2cc(O)ccc12)NC1CCC(CN2CCC(c3c[nH]c4ccccc34)CC2)CC1` (stereo not drawn) are 2.39%, 2.2% and 2.14%.
In the same order, the values of `COC(=O)/C=C/c1ccc(CC(C)NCC(O)c2cccc(Br)c2)cc1` (stereo not drawn) are 1.85%, 0.16% and 0.91%.
For `COc1ccc(C=CC(=O)N2CCC(CN3CCC(c4c[nH]c5ccccc45)CC3)CC2)cc1OC`, the results for the inhibition in assay [1], in assay [2] and in assay [3] were 1.11%, 0.91% and -0.06%, respectively.
In the same order, the values of `CC(Cc1ccc(OCCOc2ccccc2)cc1)NCC(O)c1cccc(C(F)(F)F)c1` (stereo not drawn) are 1.79%, 3.83% and 4.17%.
In the same order, the values of `C=Cc1cc(OC)c2c(c1)c(=O)oc1c2cc(OC)c2c(O)ccc([C@H]3O[C@H]([C@H](C)O)[C@H](O)[C@H]3O)c21` are 12.1%, 32.6% and 8.58%.
Taken in the same sequence, the figures for `CCCCCC(C)C(C)c1cc(O)c2c(c1)OC(C)(C)c1cnccc1-2` (stereo not drawn) were -1.41%, 0.7% and -1.32%.
In the case of `Cc1c(C(=O)NC2CCC(CN3CCC(c4c[nH]c5ccccc45)CC3)CC2)cnn1-c1c(Cl)cc(Cl)cc1Cl` (stereo not drawn), the inhibition is 1.64% in assay [1], 1.93% in assay [2] and -1.52% in assay [3].
In the same order, the values of `CN1CC=C(c2c[nH]c3ccc(-c4ccccc4)cc23)CC1` are 7.91%, 2.99% and 5.76%.
Consider `Clc1ccc2nccc(N3CCC(CN4CCC(c5c[nH]c6ccccc56)CC4)CC3)c2c1`, for which the inhibition in assay [1] amounted to 0.88%; in assay [2] it was 0.94%; in assay [3], 2.61%.
Taken in the same sequence, the figures for `O=C(/C=C/c1ccc(Cl)c(Cl)c1)NC1CCC(CN2CCC(c3c[nH]c4ccccc34)CC2)CC1` (stereo not drawn) were 2.35%, 1.2% and 1.83%.
